# Source: PubChem BioAssay (several laboratories)
# Sampled rows, rich in hits. Any-hit rate of the full collection: about 4%.
# ADAM17 inh: ADAM17 inhibitors, primary screen, biochemical, QFRET. 370,000 compounds, 0.83% hits. recombinant ADAM17, EDANS/DABCYL FRET peptide cleavage. inhibition, % at 6.95 µM. Disintegrin and metalloproteinase domain-containing protein 17 (Homo sapiens), P78536;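 active = inhibition above the mean of compounds lying between control limits plus 3 SD, set per campaign, cut at about 8.5% in these data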;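 also: 0% = DMSO-only wells as the low control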
# Target sequence (P78536 215-824 limits assumed): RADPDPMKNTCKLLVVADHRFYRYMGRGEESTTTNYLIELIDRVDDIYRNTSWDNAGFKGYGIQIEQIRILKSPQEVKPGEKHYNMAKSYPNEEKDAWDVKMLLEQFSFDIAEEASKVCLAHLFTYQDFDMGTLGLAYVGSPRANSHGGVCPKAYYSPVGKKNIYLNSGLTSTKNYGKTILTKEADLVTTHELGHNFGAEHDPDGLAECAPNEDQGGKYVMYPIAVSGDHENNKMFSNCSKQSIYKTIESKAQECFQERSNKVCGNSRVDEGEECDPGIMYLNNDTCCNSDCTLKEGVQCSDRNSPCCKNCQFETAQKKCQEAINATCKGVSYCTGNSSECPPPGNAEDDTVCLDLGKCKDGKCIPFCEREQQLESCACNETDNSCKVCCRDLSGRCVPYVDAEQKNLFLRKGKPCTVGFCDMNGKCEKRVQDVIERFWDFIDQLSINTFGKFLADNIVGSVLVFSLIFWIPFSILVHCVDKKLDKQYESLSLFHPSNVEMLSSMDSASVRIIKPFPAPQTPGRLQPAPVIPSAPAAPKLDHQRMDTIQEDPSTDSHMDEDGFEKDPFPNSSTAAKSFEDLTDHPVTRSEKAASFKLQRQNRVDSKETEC
# ADAM10 inh: human ADAM10 inhibitors, primary screen, biochemical, QFRET, HTS; recombinant ADAM10, EDANS/DABCYL FRET peptide cleavage, 3 h; inhibition, % at 7 µM; 370,000 compounds, 0.62% hits; AID 720582, 2013;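 active = inhibition above a per-campaign cutoff equal to the mean of compounds falling between control-based bounds plus 3 SD, cut at about 20% in these data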;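 also: 0% = DMSO wells while the 100% control is not disclosed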
# aDG glyco act: activators of alpha-DG glycosylation, primary screen, uHTS, Pro5-aDG cells, AlphaScreen | alpha-DG glycosylation AlphaScreen (IIH6); 0% Pro5, 100% B10-LARGE cell signal | activation, % at 10 µM | 360,000 compounds, 0.22% hits | AID 624168, 2012;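 active = activation of at least 8% versus controls, or a plate z-score of at least 8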;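 also: Pro5 are CHO cells carrying HIG-tagged alpha-DG that lacks glycosylation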
# FAS-TE inh: FAS thioesterase domain inhibitors, primary screen, biochemical, fluorescence intensity, uHTS; Fatty acid synthase (Homo sapiens), P49327; inhibition, % at 15 µM; recombinant FAS-TE, OMFH fluorogenic substrate, fluorescence endpoint; 360,000 compounds, 0.67% hits;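 active = compounds whose normalised, plate-corrected inhibition of enzyme fluorescence in the single-dose primary screen is 50% or more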;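 also: 0% = DMSO with enzyme and 100% = substrate without enzyme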
# GRIN3A LBD mod: binders of NR3A ligand-binding domain, primary screen, biophysical, differential scanning fluorimetry, uHTS. Glutamate receptor ionotropic, NMDA 3A (GRIN3A) ligand-binding domain. 340,000 compounds, 2.5% hits. AID 1259313, 2017. NR3A LBD differential scanning fluorimetry, Tm shift; 0% = protein alone, 100% = glycine-bound protein. Tm shift relative to glycine control, % at 25 µM;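 active = melting temperature shift of at least 10% of the positive control shift, at one fixed dose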
# FAS-TE inh conf: FAS thioesterase domain inhibitors, confirmation, biochemical, fluorescence intensity, single concentration | recombinant FAS-TE, OMFH fluorogenic substrate | shares compounds with FAS-TE inh | inhibition, % at 15 µM | 2,300 compounds, 45% hits | AID 624325, 2012;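 active = compounds inhibiting the enzyme by at least 50% at 15 µM in any one of the replicates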;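 also: 0% = enzyme with DMSO only and 100% = wells lacking enzyme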
# Starred values were filed as active, the others as inactive; · = no result given.
SMILES,ADAM17 inh,ADAM10 inh,aDG glyco act,FAS-TE inh,GRIN3A LBD mod,FAS-TE inh conf
N/C(=N\OC(=O)Cc1ccc(Cl)cc1)c1ccccn1,0,5,2,-3,-1,·
O=C(Nc1ccc(C(=O)O)cc1)/C(=C\C=C\c1ccccc1)NC(=O)c1ccccc1Cl,0,-10,0,1,-29,·
CNc1ccc(/C=C/C(=O)c2ccc3c(c2)OCCO3)cc1[N+](=O)[O-],1,2,0,2,-7,·
N#Cc1ccccc1Sc1ccccc1C(=O)Nc1ccc2ccccc2c1,8.6*,17,0,60*,1,38
CCc1ccc(C2(O)CC(C(F)(F)F)=NN2C(=O)Cc2ccc([N+](=O)[O-])cc2)cc1 (stereo not given),-1,4,0,52*,-8,18
Cc1ccccc1-n1c(=O)/c(=C\c2ccco2)s/c1=C(/C#N)C(=O)Nc1ccccc1,1,6,0,62*,2,18
Cc1ccc(-c2ccc(C3C(C#N)=C(N)Oc4n[nH]c(C)c43)o2)cc1 (stereo not given),-4,-12,1,3,-3,·
O=C(c1ccc([N+](=O)[O-])cc1[N+](=O)[O-])N1CCN(C(=O)C2CCCO2)CC1 (stereo not given),-5,-9,0,-8,1,·
COc1ccc(-c2nnc(SCC(=O)Nc3ncc(C(F)(F)F)cc3Cl)n2CC(C)C)cc1,-6,-10,0,79*,-5,81*
O=C(Nc1nc(-c2ccccc2)c(-c2ccccc2)s1)c1ccc(S(=O)(=O)N2CCCC2)cc1,-2,11,1,67*,2,15
Cc1ccc(NC(=O)CS(=O)c2ccccc2N)c(C)c1 (stereo not given),0,4,0,-7,1,·
COC(=O)c1cc(C(=O)Nc2nnc(CC(C)C)s2)cc([N+](=O)[O-])c1,2,0,0,51*,-10,30
CN1C[C@H](C(=O)N[C@]2(C)O[C@@]3(O)[C@@H]4CCCN4C(=O)[C@H](Cc4ccccc4)N3C2=O)CC2c3cccc4[nH]cc(c34)C[C@H]21 (stereo not given in full),-7,-8,0,56*,-2,52*
CCOC(=O)c1cnn(-c2ncnc3c2cnn3C)c1N,-4,2,0,1,1,·
c1ccc(CN2CCC3(CCCc4ccccc43)CC2)cc1,6,4,0,-3,1,·
COc1ccc(/C=N/Nc2snc(SC)c2C#N)cc1OC,0,-12,0,-4,6,·
CSCCC(NC(=O)c1ccccc1Cl)C(=O)N(C)CC(=O)Nc1ccc(N2CCOCC2)cc1 (stereo not given),2,-17,0,-4,1,·
Cc1ccc(NC(=O)CSc2nc3nn(-c4ccccc4)c(=O)c-3c3n2CCCCC3)cc1F,1,-7,0,74*,4,31
O=C(NCc1ccc(F)c(F)c1)c1cccc2c(-c3cccnc3)coc12,-2,1,1,9,·,·
COc1ccc(C(C)(C)C)cc1NC(=O)c1cc(S(=O)(=O)N(C)C)ccc1N1CCCC1,3,8,0,68*,10,24
COc1ccc(/C=N/NC(=O)c2ccc(CN3c4cccc5cccc(c45)S3(=O)=O)cc2)cc1,-66,-306,0,79*,22*,10
Cn1c(N)c(C(=O)COC(=O)CCOc2ccc(C(C)(C)C)cc2)c(=O)n(C)c1=O,4,5,1,-35,-3,·
CN(C)S(=O)(=O)c1ccc(N2CCCC2)c(C(=O)Nc2nc3c(ccc4ccccc43)s2)c1,-5,-15,0,92*,-11,10
Cc1cccc(C)c1NC(=O)CCCCCNS(=O)(=O)c1ccccc1,2,2,0,-5,-2,·
COc1ccc(NC(=O)N2CCCC(c3nc(-c4ccc(OC)cc4)no3)C2)cc1 (stereo not given),3,8,1,9,-10,·
SMILES,ADAM17 inh,ADAM10 inh,aDG glyco act,FAS-TE inh,GRIN3A LBD mod,FAS-TE inh conf
Cc1ccc(S(=O)(=O)Nc2ccc3c(c2)c2c(n3S(=O)(=O)c3ccc(C)cc3)CCCC2=O)cc1,-3,4,0,51*,-2,20
CCCOc1ccc(N2C(=O)CC(N(Cc3ccco3)C(=O)CCC(=O)O)C2=O)cc1 (stereo not given),-5,-5,0,-5,1,·
O=C(CNC(=O)c1ccccc1)N/N=C/c1cc(Br)ccc1O,-25,-86,1,54*,-11,44*
COc1ccccc1N1CC(C(=O)Nc2cc(C(F)(F)F)ccc2N2CCCC2)CC1=O (stereo not given),-1,-5,0,63*,-2,65*
CC1(C(=O)NS(=O)(=O)c2cccs2)CCN1C(=O)C1(c2ccccc2)CCCC1 (stereo not given),-5,-13,0,-8,·,·
CC(c1ccc(C(C)(C)C)cc1)S(=O)CC(O)CO (stereo not given),0,2,0,-6,0,·
COc1cc(S(=O)(=O)N2CCN(C(=O)c3cccs3)CC2)ccc1NC(C)=O,3,-4,0,-6,·,·
CCOc1ccccc1N1CCN(C(=S)NC(=O)C23CC4CC(CC(C4)C2)C3)CC1,0,-6,0,51*,0,15
C[C@@H]1CN([C@@H](C)CO)C(=O)c2cc(NS(C)(=O)=O)ccc2O[C@H]1CN(C)Cc1ccc(Oc2ccccc2)cc1,1,4,0,-2,1,·
O=C(NCC(c1ccco1)N1CCc2ccccc2C1)c1ccc([N+](=O)[O-])cc1 (stereo not given),7,-4,0,60*,-1,11
COc1ccc(-c2nnc(SC)nc2-c2ccc(OC)c([N+](=O)[O-])c2)cc1[N+](=O)[O-],2,1,0,69*,-1,-1
N#Cc1cccc(NC(=O)C2SC(=Nc3ccccc3)C(C(=O)N3CCOCC3)=C2N)c1 (stereo not given),2,4,0,14,1,·
O=C(Nc1nc(-c2ccccc2)c(C(=O)c2ccccc2)s1)c1ccc(S(=O)(=O)N2CCCC2)cc1,0,-7,0,83*,14*,22
CCOP(=O)(c1ccc(N(C)C)cc1)C(O)c1ccc(Cl)cc1 (stereo not given),-5,-10,0,-3,1,·
